# Results: PubChem BioAssay (EPA / NIEHS)
# The source made the active and inactive calls. How the source made its calls: active means hit-call score of the fitted dose curve at least 0.9, where 1 is the maximum; inactive means score below 0.9.
# Assays:
# [1] = target: CCAAT/enhancer-binding protein beta (Homo sapiens) (UniProt P17676); test: ATG_C_EBP_CIS: Attagene CIS-FACTORIAL HepG2 Assay for human CCAAT/Enhancer Binding Protein (C/EBP) beta (AID 2282927); conditions: HepG2 Attagene cis-factorial transcription factor reporter; actives raise or lower the signal
# Sequence of CCAAT/enhancer-binding protein beta (Homo sapiens) (P17676 whole entry, looked up): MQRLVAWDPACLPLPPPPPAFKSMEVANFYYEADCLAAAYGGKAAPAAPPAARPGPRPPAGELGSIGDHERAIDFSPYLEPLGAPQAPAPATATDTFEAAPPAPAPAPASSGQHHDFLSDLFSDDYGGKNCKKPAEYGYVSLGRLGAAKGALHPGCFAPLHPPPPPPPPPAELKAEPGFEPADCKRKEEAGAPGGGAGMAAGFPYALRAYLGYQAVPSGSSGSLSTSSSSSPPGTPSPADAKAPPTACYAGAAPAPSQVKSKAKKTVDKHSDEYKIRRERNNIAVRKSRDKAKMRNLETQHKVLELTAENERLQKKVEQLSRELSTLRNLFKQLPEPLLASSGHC
# Outline: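 HepG2, transient MRTU transfection, 24 h treatment. RT-PCR plus CE fluorescence; DMSO negative control, bidirectional fit.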
# [2] = ATG_CMV_CIS: Attagene CIS-FACTORIAL HepG2 Assay for human CMV (Internal Marker) (AID 2282928); conditions: HepG2 CMV promoter reporter, transcription factor profiling; actives raise or lower the signal;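 further: endpoint acts as a background internal control marker rather than a target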
# Outline: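 After transient transfection of HepG2 with reporter transcription units driven by cis-regulatory promoters, cells receive test chemical for 24 h. Labeled reporter amplicons, digested with HpaI, are sized and quantified by capillary electrophoresis against DMSO.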
# [3] = ATG_AP_2_CIS: Attagene CIS-FACTORIAL HepG2 Assay for human Activator Protein 2 (AP-2) (AID 2282932); conditions: HepG2 AP-2 cis-reporter, Attagene transcription factor profiling; actives raise or lower the signal
# Outline: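 Multiplexed mRNA reporter assay in HepG2: cis-regulated units report endogenous factor activity after 24 h treatment. Fluorescence from capillary electrophoresis of RT-PCR products gives the signal, with DMSO as baseline.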
# [4] = ATG_BRE_CIS: Attagene CIS-FACTORIAL HepG2 Assay for human Bone Morphogenetic Protein (BMP) Response Element (BRE) (AID 2282933); conditions: HepG2 BMP response element reporter, Attagene transcription factor profiling; actives raise or lower the signal
# Outline: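 A HepG2 multiplex reporter system measured inducible reporter mRNA 24 h post-dosing. Detection: RT-PCR, 6-FAM primer extension, HpaI digestion, capillary electrophoresis. Activity fitted bidirectionally relative to DMSO.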
# [5] = target: Transcription factor E2F1 (Homo sapiens) (UniProt Q01094); test: ATG_E2F_CIS: Attagene CIS-FACTORIAL HepG2 Assay for human E2F Transcription Factor 1 (AID 2282935); conditions: HepG2 Attagene cis-reporter, E2F reporter RNA transcripts; actives raise or lower the signal
# Sequence of Transcription factor E2F1 (Homo sapiens) (Q01094 whole entry, looked up): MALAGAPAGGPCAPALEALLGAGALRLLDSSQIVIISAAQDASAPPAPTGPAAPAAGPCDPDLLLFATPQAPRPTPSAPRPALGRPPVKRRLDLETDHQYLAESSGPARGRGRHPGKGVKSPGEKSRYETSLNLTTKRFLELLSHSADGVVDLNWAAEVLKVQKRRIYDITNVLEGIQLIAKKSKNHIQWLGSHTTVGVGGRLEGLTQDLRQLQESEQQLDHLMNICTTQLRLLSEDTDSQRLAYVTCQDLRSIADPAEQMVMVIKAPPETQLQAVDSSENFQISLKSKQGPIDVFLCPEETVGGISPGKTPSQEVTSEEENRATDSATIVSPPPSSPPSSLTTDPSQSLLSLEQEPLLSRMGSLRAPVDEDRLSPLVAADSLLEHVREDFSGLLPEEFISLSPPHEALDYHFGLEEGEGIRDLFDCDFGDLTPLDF
# Outline: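 Measures reporter transcript levels via RT-PCR with capillary electrophoresis detection in HepG2 cells harboring cis-regulated reporter units; 24 h post-dose; bidirectional curve fitting with DMSO as baseline.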
# [6] = ATG_E_Box_CIS: Attagene CIS-FACTORIAL HepG2 Assay for human Enhancer Box (E-box) (AID 2282936); conditions: HepG2 E-box cis-reporter transcription, actives raise or lower the signal
# Outline: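 First, HepG2 cells receive multiple cis-regulated reporter constructs by transient transfection. Next, chemicals are applied for 24 h. Finally, reporter mRNA is quantified via RT-PCR and capillary electrophoresis, with DMSO as baseline.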
# [7] = ATG_M_61_CIS: Attagene CIS-FACTORIAL HepG2 Assay for M61 Transcription Factor (Internal Marker) (AID 2282937); conditions: HepG2 Attagene CIS-FACTORIAL M61 internal marker reporter; actives raise or lower the signal
# Outline: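 Readout is reporter mRNA by RT-PCR, fluorescent primer extension and capillary electrophoresis, with gain or loss fitted relative to DMSO. Transfected HepG2 cells carrying endogenous-TF-driven cis reporters were exposed to chemicals for 24 hours.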
# [8] = ATG_EGR_CIS: Attagene CIS-FACTORIAL HepG2 Assay for human Early Growth Response 1 (EGR1) (AID 2282938); conditions: HepG2 Attagene CIS-FACTORIAL EGR reporter mRNA; actives raise or lower the signal
# Outline: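 After 24 h compound exposure, RNA from reporter-transfected HepG2 cells was reverse-transcribed, PCR-amplified, fluorescently labelled and resolved by capillary electrophoresis. EGR1 reporter transcript changes, up or down, were fitted against DMSO, reflecting endogenous transcription-factor activity.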
# [9] = ATG_M_19_CIS: Attagene CIS-FACTORIAL HepG2 Assay for M19 Transcription Factor (Internal Marker) (AID 2282939); conditions: HepG2 Attagene CIS-FACTORIAL M19 internal marker reporter; actives raise or lower the signal
# Outline: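 Chemical-treated HepG2 (24 h) with MRTU constructs; reporter transcripts detected by fluorescent RT-PCR fragment analysis on capillary electrophoresis. Internal background marker, DMSO as baseline.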
# [10] = ATG_FoxO_CIS: Attagene CIS-FACTORIAL HepG2 Assay for human Forkhead box O (FoxO) (AID 2282943); conditions: HepG2 Attagene cis-reporter, FoxO element, mRNA; actives raise or lower the signal
# Outline: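 Transfected HepG2 reporter cells exposed to test chemical for 24 h; reporter RNA measured by reverse transcription, PCR and fluorescent capillary electrophoresis; curves fitted for increases and decreases against DMSO.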
# [11] = ATG_GATA_CIS: Attagene CIS-FACTORIAL HepG2 Assay for human GATA Binding Protein (AID 2282944); conditions: HepG2 GATA cis-element reporter, Attagene multiplex mRNA; actives raise or lower the signal
# Outline: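 Transfected cis-reporter HepG2 cells were treated with chemicals for 24 hours. Total RNA was then converted to cDNA, amplified with reporter-specific primers and analysed by fluorescent capillary electrophoresis, using DMSO-treated wells as baseline.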
# [12] = ATG_GLI_CIS: Attagene CIS-FACTORIAL HepG2 Assay for human Zinc Finger Protein GLI1 (AID 2282945); conditions: HepG2, Attagene cis-factorial reporter mRNA, GLI element; actives raise or lower the signal
# Outline: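 Transiently transfected HepG2 cells report endogenous transcription factor activity via cis-element-driven reporter units. After 24 h compound exposure, reporter mRNA was measured by RT-PCR with capillary electrophoresis; bidirectional fitting against DMSO baseline.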
# [13] = ATG_ISRE_CIS: Attagene CIS-FACTORIAL HepG2 Assay for human Interferon Regulatory Factor 1 (IRF1) binding to an Interferon-Stimulated Response Element (ISRE) (AID 2282948); conditions: HepG2 ISRE cis-reporter (Attagene), mRNA transcription readout; actives raise or lower the signal
# Outline: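 Cell-based cis-reporter assay; HepG2; 24 h exposure; reporter mRNA by RT-PCR plus capillary electrophoresis fluorescence; activity in either direction scored relative to DMSO.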
# [14] = ATG_M_32_CIS: Attagene CIS-FACTORIAL HepG2 Assay for M32 Transcription Factor (Internal Marker) (AID 2282949); conditions: HepG2 Attagene cis-factorial M32 reporter, mRNA; actives raise or lower the signal;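 further: background control marker of the multiplexed CIS panel rather than a real target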
# Outline: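 Following 24 h chemical exposure of HepG2 cells transiently expressing cis-promoter reporter constructs, reporter transcript levels were determined by RT-PCR with fluorescent labelling and capillary electrophoresis, then fitted bidirectionally against DMSO.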
# [15] = ATG_M_06_CIS: Attagene CIS-FACTORIAL HepG2 Assay for M06 Transcription Factor (Internal Marker) (AID 2282950); conditions: HepG2 Attagene CIS-FACTORIAL M06 internal marker reporter; actives raise or lower the signal
# Outline: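 Cells (HepG2, transiently carrying cis-driven reporter units) receive chemical for 24 h before RNA isolation. Reporter cDNA is PCR-amplified, FAM-labelled by primer extension, HpaI-digested and sized on a capillary analyser.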
# [16] = ATG_MRE_CIS: Attagene CIS-FACTORIAL HepG2 Assay for human Metal Responsive Element (MRE) (AID 2282954); conditions: HepG2 MRE cis-reporter transcription, Attagene multiplex; actives raise or lower the signal
# Outline: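 Fluorescent reporter fragments separated by capillary electrophoresis give mRNA induction for the MRE unit after 24 h treatment of transfected HepG2 cells. Endogenous transcription-factor activity is read; DMSO serves as negative control and baseline.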
# [17] = ATG_PXRE_CIS: Attagene CIS-FACTORIAL HepG2 Assay for human Pregnane X Receptor Element (PXRE) (AID 2282957); conditions: HepG2 Attagene CIS-FACTORIAL PXRE reporter, mRNA; actives raise or lower the signal
# Outline: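 Cells: HepG2, transiently transfected reporter units under cis promoter control. Exposure: 24 h. Detection: reporter mRNA via RT-PCR/CE fluorescence; bidirectional fitting, DMSO-referenced.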
# [18] = ATG_Sox_CIS: Attagene CIS-FACTORIAL HepG2 Assay for human SRY-box transcription factor (SOX) (AID 2282960); conditions: HepG2 Attagene cis-factorial SOX reporter, mRNA; actives raise or lower the signal
# Outline: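 Reporter transcripts, measured by RT-PCR and capillary electrophoresis of labelled fragments, report endogenous SOX transcription factor activity. Transiently transfected human HepG2 cells receive chemical for 24 h; changes in either direction are fitted relative to DMSO.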
# [19] = target: Transcription factor Sp1 (Homo sapiens) (UniProt P08047); test: ATG_Sp1_CIS: Attagene CIS-FACTORIAL HepG2 Assay for human Specificity Protein 1 (Sp1) (AID 2282961); conditions: HepG2 Sp1 cis-reporter transcription, actives raise or lower the signal
# Sequence of Transcription factor Sp1 (Homo sapiens) (P08047 whole entry, looked up): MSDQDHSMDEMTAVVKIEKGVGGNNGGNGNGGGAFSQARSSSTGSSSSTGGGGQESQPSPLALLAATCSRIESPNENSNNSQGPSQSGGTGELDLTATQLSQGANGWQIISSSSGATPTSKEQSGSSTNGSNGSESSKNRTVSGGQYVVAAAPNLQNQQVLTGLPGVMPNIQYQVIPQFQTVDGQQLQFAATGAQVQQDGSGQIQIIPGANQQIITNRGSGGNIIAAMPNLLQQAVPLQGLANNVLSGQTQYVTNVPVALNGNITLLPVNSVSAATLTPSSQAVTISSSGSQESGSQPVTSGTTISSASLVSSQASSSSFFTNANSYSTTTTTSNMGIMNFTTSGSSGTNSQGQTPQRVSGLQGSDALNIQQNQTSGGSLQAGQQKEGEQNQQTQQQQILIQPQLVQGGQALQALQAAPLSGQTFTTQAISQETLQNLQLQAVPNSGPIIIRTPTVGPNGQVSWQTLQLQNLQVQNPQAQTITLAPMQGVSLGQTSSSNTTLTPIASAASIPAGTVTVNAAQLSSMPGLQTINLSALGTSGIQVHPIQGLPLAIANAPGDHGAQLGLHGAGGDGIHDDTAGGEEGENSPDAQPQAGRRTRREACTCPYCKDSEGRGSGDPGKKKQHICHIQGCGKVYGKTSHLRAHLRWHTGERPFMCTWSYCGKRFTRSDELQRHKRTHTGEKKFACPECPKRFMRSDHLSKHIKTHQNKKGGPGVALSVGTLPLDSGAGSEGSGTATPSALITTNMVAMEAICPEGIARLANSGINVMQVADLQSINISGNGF
# Outline: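 Read-out is reporter transcript level, measured by RT-PCR and fluorescent capillary electrophoresis after 24 h chemical treatment. System: transiently transfected HepG2 cells reporting endogenous transcription factor activity; gain or loss fitted against DMSO baseline.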
# [20] = ATG_SREBP_CIS: Attagene CIS-FACTORIAL HepG2 Assay for human Sterol Regulatory Element Binding (SREBP) (AID 2282962); conditions: HepG2 Attagene cis-factorial SREBP reporter, mRNA; actives raise or lower the signal
# Outline: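 mRNA induction of transfected cis-promoter reporters in HepG2 cells, 24 h post-dose. Detection: RT-PCR with 6-FAM-labelled products, HpaI digest, capillary electrophoresis. DMSO served as negative control and baseline.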
structure (smiles),measurement,setting,value
C=CC(C)(CCC=C(C)C)OC(=O)c1ccccc1 (stereo not given),outcome,[1],inactive
same,AC50,[2],100 µM (active)
same,outcome,[3],inactive
same,outcome,[4],inactive
same,outcome,[5],inactive
same,outcome,[6],inactive
same,outcome,[7],inactive
same,outcome,[8],inactive
same,outcome,[9],inactive
same,outcome,[10],inactive
same,outcome,[11],inactive
same,outcome,[12],inactive
same,outcome,[13],inactive
same,outcome,[14],inactive
same,outcome,[15],inactive
same,AC50,[16],177 µM (active)
same,AC50,[17],6.33 µM (active)
same,outcome,[18],inactive
same,outcome,[19],inactive
same,outcome,[20],inactive
CC[N+](CC)(CC(=O)Nc1c(C)cccc1C)Cc1ccccc1,outcome,[1],inactive
same,outcome,[2],inactive
same,outcome,[3],inactive
same,outcome,[4],inactive
same,outcome,[5],inactive
same,outcome,[6],inactive
same,outcome,[7],inactive
same,outcome,[8],inactive
same,outcome,[9],inactive
same,outcome,[10],inactive
same,outcome,[11],inactive
same,outcome,[12],inactive
same,outcome,[13],inactive
same,outcome,[14],inactive
same,outcome,[15],inactive
same,outcome,[16],inactive
same,AC50,[17],32.4 µM (active)
same,outcome,[18],inactive
same,outcome,[19],inactive
same,outcome,[20],inactive
CC(=O)CCc1ccccc1,outcome,[1],inactive
same,outcome,[2],inactive
same,outcome,[3],inactive
same,outcome,[4],inactive
same,outcome,[5],inactive
same,outcome,[6],inactive
same,outcome,[7],inactive
same,outcome,[8],inactive
same,outcome,[9],inactive
same,outcome,[10],inactive
same,outcome,[11],inactive
same,outcome,[12],inactive
same,outcome,[13],inactive
same,outcome,[14],inactive
same,outcome,[15],inactive
same,outcome,[16],inactive
same,outcome,[17],inactive
same,outcome,[18],inactive
same,outcome,[19],inactive
same,outcome,[20],inactive
O=[N+]([O-])c1ccc2nc[nH]c2c1,outcome,[1],inactive
same,outcome,[2],inactive
same,outcome,[3],inactive
same,outcome,[4],inactive
same,outcome,[5],inactive
same,outcome,[6],inactive
same,outcome,[7],inactive
same,outcome,[8],inactive
same,outcome,[9],inactive
same,outcome,[10],inactive
same,outcome,[11],inactive
same,outcome,[12],inactive
same,outcome,[13],inactive
same,outcome,[14],inactive
same,outcome,[15],inactive
same,outcome,[16],inactive
same,outcome,[17],inactive
same,outcome,[18],inactive
same,outcome,[19],inactive
same,outcome,[20],inactive
